VCAM1 TNFa pot: potentiators of TNFa-induced VCAM1 expression, primary screen, imaging, HUVEC, TNFa stimulus, immunofluorescence. HUVEC TNFa-stimulated VCAM-1 immunofluorescence, high-content imaging; scaled per plate to unstimulated/TNFa-only wells. activation, % at 2 µM. 93,000 tested, 0.19% active;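 active means activation above the screen mean plus 3 SD, with well images confirming the hit on visual review, cut at about 28% in these data, passing the limit was not always enough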;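 further: signal is the number of cytoplasmic VCAM-1 stained grains per positive cell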
Large screens that a line does not name were inactive. Not all results are given here.

COC(=O)c1sccc1NC(=O)c1ccc(Br)s1	none
O=c1c(Cl)c(NCCO)ncn1-c1ccccc1	none
CCOc1ccc(CCNC(=O)Cn2c(=O)oc3ccccc32)cc1OCC	none
COc1ccc(OCCOC(=O)c2cccc(-n3cnnn3)c2)cc1	none
O=C1OCC(CO)(CO)N=C1NNc1ccccc1Cl	none
COc1ccc(C(=O)Nc2nc3ccccc3[nH]2)cc1OC	none
COc1nn(C(C)C(=O)N2N=C(C(F)F)CC2(O)C(F)F)cc1[N+](=O)[O-] (stereo unspecified)	none
Cc1occc1C(=O)NNC(=O)NC12CC3CC(CC(C3)C1)C2	none
Cc1nn(C(CC(=O)O)C(=O)O)c(C)c1Br (stereo unspecified)	none
O=C(CN1C(=O)C2CC=CCC2C1=O)NCC1COc2ccccc2O1 (stereo unspecified)	none
CCn1c(SCC(=O)n2nc(C)cc2C)nnc1-c1ccc2c(c1)OCO2	none
O=C(/C=C/c1cccs1)c1cc(F)ccc1OC(=O)N1CCOCC1	none
CCCN1CNC(=S)N(c2cc(C)ccc2C)C1	none
CC(=O)c1cccc(N(CC(=O)O)S(C)(=O)=O)c1	none
O=C(NCc1cccs1)C1CCCN1S(=O)(=O)c1ccccc1F (stereo unspecified)	none
CC1CCN(C(=S)c2ccccc2O)CC1	none
CC(NC(=O)c1ccco1)C(c1cccs1)N1CCOCC1 (stereo unspecified)	none
CCOC(=O)c1sc(NC(=O)/C=C/c2cnn(CC)c2C)c(C(=O)OCC)c1C	none
COC(=O)c1ccc(C2C(C(C)=O)=C(O)C(=O)N2CCO)cc1 (stereo unspecified)	none
COc1cccc(S(=O)(=O)Nc2ccc3sc(C)nc3c2)c1	none
Cc1cc(N(C)C)nc(SC(C)C)n1	none
COc1ccccc1C(=O)Nc1ccc2c(c1)nc(CN1CCN(C(C)=O)CC1)n2C	none
CCCCC1CC1C(=O)Nc1ncc2c(n1)CC(C)(C)CC2=O (stereo unspecified)	none
CCc1ccc(Nc2oc(C)cc(=O)c2C(C)=O)cc1	none
COc1ccc(CN(C)C2CCCCC2)c(C)c1C	none
O=C(O)c1cn(-c2ccccc2)nc1-c1ccncc1	none
CCOC(=O)C1=C(O)/C(=C/c2ccc(C)o2)SC1=NC(=O)c1ccccc1C	none
N#Cc1ccccc1CSc1nc(N2CCCCC2)nc(N2CCCCC2)n1	none
CCCn1nnnc1NC(=O)c1cccs1	none
CCc1nc(SCC(=O)N2c3ccccc3CC2C)c2c(C)c(C)sc2n1 (stereo unspecified)	none
CCC1CCc2c(sc(NC(=O)CSc3nc(-c4ccco4)cc(C(F)(F)F)n3)c2C#N)C1 (stereo unspecified)	none
CCOC(=O)Cn1nc(/C=C/c2ccc(C(C)C)cc2)ccc1=O	none
Cn1c(=O)c2c(-c3ccncc3)c3c(nc2n(C)c1=O)-c1ccccc1C3=O	none
CCOC(=O)Cn1nc(C)n(-c2ccc(C(C)C)cc2)c1=O	none
O=C1Nc2c(c(=O)[nH]c(=O)n2-c2ccccc2F)C(C(F)(F)F)(C(F)(F)F)N1	none
C=C(C)CSc1nc(N)c2c(C)c(C)sc2n1	none
Cc1ccc(S(=O)(=O)NC(C)(C)CSc2nnc(N)s2)cc1	none
CCOC(=O)Cc1csc(NC(=O)c2ccc(C)o2)n1	none
Cc1[nH]n(-c2ccc([N+](=O)[O-])cc2)c(=O)c1C=NCCN1CCN(C(=O)c2cccc(F)c2)CC1	none
COC(=O)c1nc2nc(C)cc(=O)n2[nH]1	none
O=C(CCC(=O)N1CCc2ccccc21)Nc1ccccc1	none
O=C(NCCc1ccccc1F)[C@@H]1CSC2c3ccccc3C(=O)N21 (stereo partly specified)	none
CC1CCc2nn(CC(=O)Nc3c(F)cc(F)cc3Br)cc2C1 (stereo unspecified)	none
CCNc1ccc(Br)cc(C(=O)/C=C/c2ccc(Cl)cc2Cl)c1=O	none
O=C(CCc1ccccc1)Nc1cc(C(F)(F)F)ccc1Cl	none
COC(=O)c1nnn(CC(=O)Nc2cccc(Cl)c2)c1C(=O)OC	none
CCOc1cc2[nH]c(=S)n(CCCC(=O)NCc3ccco3)c(=O)c2cc1OCC	none
CC(=O)c1cccc(NC(=O)c2ccc(S(=O)(=O)N3CCCCC3)cc2)c1	none
Cc1c(C(C)NC(=O)Nc2ccc(F)cc2F)cnn1C (stereo unspecified)	none
CCc1cccc(CC)c1NC(=O)C1SC(=Nc2ccccc2C)C(c2nc3ccccc3s2)=C1N (stereo unspecified)	none
Cc1ccc(S(=O)(=O)Cc2ccc(C(=O)O)o2)cc1	none
O=C(NC(=S)N(Cc1ccccc1)Cc1ccccc1)c1ccccc1F	none
CCC(=O)NC(c1ccc([N+](=O)[O-])cc1)c1c(O)ccc2ccccc12 (stereo unspecified)	none
COc1cc2c(cc1NC(=O)c1cc(-c3ccncc3)nc3ccc(C)cc13)oc1ccccc12	none
CCC(CC)c1nnc(NC(=O)c2nc3nc(C)cc(C)n3n2)s1	none
O=C(NC12CC3CC(CC(C3)C1)C2)c1cncc(O)c1	none
Cc1ccc(C)n1NC(=O)c1cccc(Cl)c1	none

Screening results from PubChem.
